Epigenetic derep: regulators of epigenetic silencing causing reporter derepression in mouse cells; murine LDR cells, GFP reporter derepression, 30 h; Potency, µM (series often up to 53.9 µM), inactives show top-dose GFP activation, most hits filed as activators; 280,000 tested, 0.2% active; active = well fitted activation curve with a large enough effect; note: potency is the fitted concentration of half-maximal effect; % of control where 0% means no effect; nearly all actives have a fitted effect of over 60% in size
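Murine LDR cells carrying a silenced, genomically integrated CMV-driven GFP reporter were exposed to compound for 30 hours at 37 C. After PBS washes, GFP-positive cells (20–120 um objects) were counted by laser-scanning microplate cytometry.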
D1 ag: human D1 receptor agonism; 360,000 tested, 1% active; HEK293 T-REx D1 cells, calcium flux, agonist mode; activation, % at 2 µM; note: 0% is about no effect
Target sequence (P21728 whole entry, looked up): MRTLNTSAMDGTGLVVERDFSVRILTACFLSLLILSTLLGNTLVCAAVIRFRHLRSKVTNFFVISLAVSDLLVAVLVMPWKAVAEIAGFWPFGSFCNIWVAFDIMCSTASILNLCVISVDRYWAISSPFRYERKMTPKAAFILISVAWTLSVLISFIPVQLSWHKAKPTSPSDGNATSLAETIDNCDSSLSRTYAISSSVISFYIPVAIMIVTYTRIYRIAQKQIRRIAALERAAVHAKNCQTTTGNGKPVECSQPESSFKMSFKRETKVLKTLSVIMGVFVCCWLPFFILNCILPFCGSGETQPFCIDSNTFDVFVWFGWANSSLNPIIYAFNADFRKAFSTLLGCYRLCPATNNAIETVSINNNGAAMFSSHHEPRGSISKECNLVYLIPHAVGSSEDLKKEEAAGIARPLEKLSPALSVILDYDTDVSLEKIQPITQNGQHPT
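Agonism was scored from calcium flux recorded over 180 s (1 read/s) after pintool compound addition, following a 10-cycle baseline. Cells were inducible force-coupled HEK293 TREx D1, plated overnight at 30 C and loaded with no-wash calcium dye.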
D1 antagonist: human D1 dopamine receptor antagonism | P21728 | HEK293 TREx D1 cells, calcium flux, dopamine EC80; active compounds read low | activity change, negative = inhibition, % at 10 µM | 360,000 tested, 3.2% active; in the data active = activity change below about -30%; note: % is set by controls: 0 for no effect and ±100 for the full control effect
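Using tetracycline-induced force-coupled D1 Hek293 cells and a calcium dye, signals were followed for 180 s after compound, then for 180 s after EC80 dopamine, to detect inhibitors.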
D1 PAM: enhances dopamine response at the human D1 receptor; potentiation, % at 10 µM; P21728; HEK293 TREx D1 cells, calcium flux, dopamine EC20 potentiation; 360,000 tested, 0.036% active; in the data active = potentiation above about 30%; note: 0% is about no effect
TRHR enhancer: allosterically enhances the human TRH receptor; P34981; TRHR cells, fluo-8 calcium fluorescence, EC20 TRH enhancement; enhancement, % at 2 µM; 360,000 tested, 0.66% active; AID 493056; in the data active = enhancement above about 30%; note: 0% is about no effect
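TRHR-expressing cells loaded with fluo-8 calcium dye were read kinetically (ex 480/em 530) during compound addition, then stimulated with an EC20 of TRH (10 nM final). Enhancement of the Gq-mediated intracellular calcium response was scored.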
TRHR agonist: activates the human TRH receptor; AID 493084; 360,000 tested, 0.18% active; TRHR cells, calcium flux fluo-8, FDSS agonist mode; activation, % at 2 µM; note: 0% is about no effect
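Fluo-8-loaded TRHR cells; 10 s baseline, compound added, kinetic Ca2+ fluorescence read 1/s, agonist mode.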
* = called active by the depositor; / = no result shown; ! = repeats disagree; [ ] = dose if it differs, or a comment. Sampled rows, rich in hits. Any-hit rate of the full collection: about 4.6%. Cut-off read from the data, not from the text of the source, unless noted: active = activation above about 30%; inactive = the rest.

SMILES | Epigenetic derep | D1 ag | D1 antagonist | D1 PAM | TRHR enhancer | TRHR agonist
C=C1CCC2[C@](C)(CO)[C@H](O)CC[C@@]2(C)[C@@H]1/C=C/C1=CCOC1=O (some centres undefined) | / | 2 | -66* | -6 | -1 | 1
COc1cc(/C(C)=N/NC(=O)c2nnn(-c3nonc3N)c2-c2cccs2)ccc1O | / | 6 | -3 | 1 | -1 | 0
COC(=O)c1ccc([C@H]2Nc3ccc(S(=O)(=O)Nc4cccc(C)c4)cc3[C@H]3C=CC[C@H]32)cc1 | 5% | 0 | -85* | 2 | -1 | 0
O/N=C/c1ccc(OCc2ccccc2)c(Br)c1 | 1% | 2 | -33* | 1 | 3 | -1
COc1cccc(N2CCN(S(=O)(=O)c3ccc4c(c3)NC(=O)CS4)CC2)c1 | / | 3 | -32* | -2 | -4 | 0
Cc1cccc(-c2cc(C(=O)Nc3ccncc3)c3ccccc3n2)c1 | / | 0 | -41* | -7 | -1 | 0
COc1ccc(NC(=O)CCC(=O)N/N=C/c2ccncc2)cc1 | 0% | 2 | -64* | -5 | 1 | 1
N#C/C(=C/c1ccc(N2CCOCC2)o1)c1ccc(Cl)cc1 | 3.2µM* | 4 | 9 | -1 | 2 | 2
O=C(c1ccc([N+](=O)[O-])cc1)N1CCC(n2nnc3cc(F)ccc32)CC1 | -1% | 0 | 31 | 4 | 40* | 0
O=C(Nc1cccc(F)c1)c1ccc2snnc2c1 | -3% | 16 | -31* | -2 | 5 | 0
Cc1ccc(Cl)cc1NS(=O)(=O)c1ccc(N2CCCCS2(=O)=O)cc1 | -4% | 27 | -16 | 1 | 4 | -1
Cc1ccccc1C(=O)Nc1ccc(N2CCN(C)CC2)nc1 | -2% | 1 | 8 | -4 | -4 | -1
CCOC(=O)c1c(NC(=O)c2ccc(Br)cc2)sc2c1CCCC2 | -1% | 0 | 10 | -6 | 0 | 0
O=C(Nc1ccc(Cl)cc1)N1CCN(c2ccccc2)CC1 | -1% | 2 | -13 | -8 | 12 | 0
CCC1CCCCN1CCCNC(=O)c1cn(CC)c2ccc(S(=O)(=O)N(C)C3CCCCC3)cc2c1=O (centres undefined) | -3% | 0 | -38*! | -4 | 7 | 0
Cc1ccccc1NC(=O)c1nnn(-c2ccc3c(c2)OCCO3)c1N | / | 14 | -48* | -6 | 4 | 0
S=C(NCC1CCCO1)Nc1ccc(Nc2ccccc2)cc1 (centres undefined) | 3% | 12 | -34* | -8 | 3 | 0
COc1ccc(C2c3c(-c4ccccc4O)n[nH]c3C(=O)N2CCc2ccccc2)cc1 (centres undefined) | 6% | 3 | 8 | 2 | 2 | 0
O=C(NCCc1ccc(Cl)cc1)c1ccc(CS(=O)Cc2ccccc2Cl)o1 (centres undefined) | 6% | 7 | -15 | 0 | -1 | 0
Cc1c(Cl)cccc1NC(=O)Nc1ccc2snnc2c1 | 1% | 39* | -29 | -4 | -1 | 2
COc1ccc(NC(=O)N2CCN(c3cccc(C(F)(F)F)c3)CC2)cc1OC | -1% | 14 | -6 | -10 | -5 | 0
CCOC(=O)c1ccc(NC(=O)CN(C)S(=O)(=O)c2ccc(Br)s2)cc1 | 1% | 10 | -38* | -12 | -6 | 0
COc1ccccc1CNc1nc2c(S(=O)(=O)c3ccccc3)nnn2c2ccc(Cl)cc12 | 2% | 1 | 15 | 4 | 0 | 1
Cc1ccc(CCNC(=O)c2cn(C)c3ccc(S(=O)(=O)N4CCCCC4)cc3c2=O)cc1 | 2% | 0 | 12 | -2 | -12 | 0
O=C(NNC(=S)Nc1ccccc1C(F)(F)F)C1CC1 | -1% | 1 | -37* | -6 | -2 | -1
SMILES | Epigenetic derep | D1 ag | D1 antagonist | D1 PAM | TRHR enhancer | TRHR agonist
COc1cc(OC)c(NS(=O)(=O)c2cc(-c3cnc(C)o3)ccc2OC)cc1Cl | -2% | 10 | -18 | -1 | 0 | 2
Cc1ccc(C(=O)c2cn(Cc3cc(C)ccc3C)c3nc(C)ccc3c2=O)cc1 | -2% | 9 | 6 | 2 | 16 | 0
COc1ccccc1NC(=O)c1oc2ccccc2c1NC(=O)Cc1ccccc1 | 4% | 1 | 14 | -3 | -10 | 0
CCCCC/C=C\C/C=C\CCCCCCCCCC(=O)NCCCC(=O)O | -1% | / | / | / | / | /
O=C(/C=C/c1ccco1)Oc1cc(Br)cc(/C=N/NC(=O)c2ccccc2O)c1 | -1% | 12 | -35* | -10 | 5 | 4
COCCCNc1nc2c(c(=O)n(Cc3ccc(OC)cc3)c(=O)n2C)n1C | / | 1 | -8 | 2 | 2 | 0
Fc1cccc(Cl)c1Cn1c(-c2cccs2)nc2ccccc21 | -5% | 2 | 7 | 1 | -7 | -1
O=C(CC(c1ccccc1)c1ccccc1)Nc1ccc(Cl)cn1 | 2% | 8 | -6 | -3 | -7 | 2
CCOC(=O)N1CCN(C(=O)CNS(=O)(=O)c2c(C)cc(C)cc2C)CC1 | / | 5 | 13 | 6 | 33* | 0
COc1cccc(/C=C/C2=CC3(C)CC2(C)C(c2cccc(OC)c2)CC3=O)c1 (centres undefined) | 1%[10.1 µM] | / | / | / | / | /
Cc1nn(-c2cccc(Cl)c2)c2nc(-c3cccnc3)cc(C(F)(F)F)c12 | -2% | 1 | -12 | 1 | -6 | 2
CCN1C(C(=O)c2ccccc2)=C(OC(=O)c2ccc(Cl)cc2)c2ccccc2S1(=O)=O | -2% | 14 | -9 | 0 | -2 | 1
COc1cccc(NC(=O)Nc2cc(Cl)ccc2C)c1 | -1% | 9 | -34* | -9 | 9 | 2
Cn1cc([N+](=O)[O-])c(C(=O)Nc2nc(-c3ccc(Cl)cc3)cs2)n1 | -1% | 28 | -48* | 3 | 3 | 0
Cc1ccc(C2=[N+]([O-])C3(CCCCC/C3=N\O)N(O)C2(C)C)o1 (centres undefined) | -1% | 4 | 7 | 5 | 1 | 1
CC(=O)c1sc2nsc(SCCN3CCCCC3)c2c1N | 5% | 22 | -5 | -3 | -3 | 11
O=[N+]([O-])c1ccc(N/N=C/c2sc(N3CCOCC3)nc2-c2ccccc2)c(S(=O)(=O)Nc2ccccc2Cl)c1 | 0% | 79* | -34* | -5 | -9 | 19
Cc1ccccc1NS(=O)(=O)c1ccc(Br)s1 | -2% | 50* | -21 | 1 | 10 | -2
COc1cc([N+](=O)[O-])ccc1-c1ccc(/C=N\n2cnnc2)o1 | / | 5 | -3 | -2 | 0 | -2

Compound activity: PubChem BioAssay, National Center for Advancing Translational Sciences (NCATS)
